# Assay outcomes deposited in PubChem BioAssay by The Scripps Research Institute Molecular Screening Center.
# MITF inh – human MITF inhibition, primary screen. O75030. 650,000 tested, 0.91% active. AID 1259374. AlphaScreen MITF homodimerization, bead proximity signal. inhibition, % at 2.6 µM; in the data active = inhibition above about 50%;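 note: 0% = vehicle wells with protein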
# FBW7 act – activators of human E3 ligase FBW7; normalized activity (activation), % at 26.1 µM; AlphaScreen FBW7–phospho-cyclin E peptide binding, activator screen; Q969H0; 650,000 tested, 0.13% active; in the data active = normalized activity above about 1.9%;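 note: purified mutant Fbw7 with reduced substrate affinity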
# Target sequence (Q969H0 whole entry, looked up): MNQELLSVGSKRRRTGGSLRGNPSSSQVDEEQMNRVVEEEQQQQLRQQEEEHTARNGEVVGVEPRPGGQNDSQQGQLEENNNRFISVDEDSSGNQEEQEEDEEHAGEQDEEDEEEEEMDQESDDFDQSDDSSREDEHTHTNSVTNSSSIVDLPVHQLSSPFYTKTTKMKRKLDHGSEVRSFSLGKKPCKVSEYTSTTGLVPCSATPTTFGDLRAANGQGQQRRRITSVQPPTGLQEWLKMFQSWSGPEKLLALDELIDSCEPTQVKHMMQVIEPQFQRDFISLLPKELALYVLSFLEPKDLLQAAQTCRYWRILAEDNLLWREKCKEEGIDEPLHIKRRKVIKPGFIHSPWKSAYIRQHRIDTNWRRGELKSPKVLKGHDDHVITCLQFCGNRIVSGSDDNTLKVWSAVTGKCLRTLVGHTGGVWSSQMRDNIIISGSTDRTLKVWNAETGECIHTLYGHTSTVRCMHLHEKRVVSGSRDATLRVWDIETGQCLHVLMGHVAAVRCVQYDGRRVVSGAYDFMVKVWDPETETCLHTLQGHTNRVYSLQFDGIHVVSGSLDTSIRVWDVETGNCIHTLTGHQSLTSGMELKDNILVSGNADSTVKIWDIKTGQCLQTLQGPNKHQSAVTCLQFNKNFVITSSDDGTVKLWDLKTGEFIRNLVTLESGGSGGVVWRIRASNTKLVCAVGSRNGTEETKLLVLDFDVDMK
# GPR151 activ – activators of human GPR151; Q8TDV0; PathHunter beta-arrestin GPR151 cells, luminescence; activation, % at 11.2 µM; 650,000 tested, 1% active; AID 1508602; in the data active = activation above about 4.9%;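 note: 0% = median of compound wells and 100% = cells with positive control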
# TEAD-YAP block – TEAD-YAP interaction inhibition | HEK-TIYL cells, TEAD-Gal4/YAP UAS-luciferase luminescence | inhibition, % at 9.12 µM | 640,000 tested, 1.4% active | AID 1259422; in the data active = inhibition above about 32%;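 note: 0% = median of test compound wells and 100% = reference inhibitor wells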
# MITF confirm – human MITF inhibition, confirmation. AlphaScreen MITF homodimerization, biotin/His-MITF beads. 4,700 tested, 16% active. inhibition, % at 2.6 µM. shares compounds with MITF inh. AID 1259372;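 active = inhibition above a cutoff derived from the DMSO control wells, cut at about 28% in these data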;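 note: 0% = MITF dimer wells with DMSO only; inhibitors lower the bead chemiluminescence by keeping MITF from dimerizing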
# AS interf DR – counter-screen: compounds optically interfering with AlphaScreen; AlphaScreen optical interference counterscreen, cell-free; shares compounds with MITF inh; 480 tested, 6% active; IC50, µM; AID 1259373; call rule not given here
# AlphaScreen intf2 – AlphaScreen optical interference, counter-screen; shares compounds with MITF inh; LysRS AlphaScreen counterscreen, signal interference, triplicate; inhibition, % at 2.6 µM; 4,700 tested, 7.6% active;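 active = inhibition above a cutoff derived from the DMSO control wells, cut at about 30% in these data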
# The depositor's hits bear a star; · = no result given. Only some compounds are listed: those with a hit (about 3.5% of all), similar ones and a draw of the others.
SMILES,MITF inh,FBW7 act,GPR151 activ,TEAD-YAP block,MITF confirm,AlphaScreen intf2,others
Cc1ccc(NC(=S)NCc2ccco2)cc1,-3,0,0,-24,·,·,
C[n+]1ccccc1/C=C/c1ccccc1,9,0,0,0,·,·,
CCOC(=O)c1c(NC(=O)CC)sc2c1CCC/C2=N/OC(C)=O,1,0,0,-3,·,·,
Cc1cc(NS(=O)(=O)c2ccc3c(c2)CCN3C(=O)C2CC2)ccc1Br,10,1,0,11,·,·,
COc1cc(CN2CCN(Cc3cccnc3)CC2)cc2c1OCO2,68*,0,0,3,12,23,
CC1CCN(C2CCN(Cc3ccc([N+](=O)[O-])cc3)CC2)CC1,60*,0,-1,14,-5,-2,
Cc1ccccc1N(CC(=O)Nc1cccc(Cl)c1)S(C)(=O)=O,-1,0,1,-1,·,·,
CCN(Cc1ccccc1)C1CCN(Cc2ccccn2)CC1,59*,0,-1,4,-10,0,
COc1cc2ncnc(NC3CCN(Cc4ccccc4)CC3)c2cc1OC,·,·,-4,·,·,·,
COc1ccc(C(=O)Nc2ccccc2)cc1S(=O)(=O)Nc1cc(C)on1,69*,0,1,-2,3,14,
Cc1ccc(/C=C2\SC(N3CCOCC3)=NC2=O)cc1,15,0,-1,-18,·,·,
N#C/C(=C\c1cccc(C(F)(F)F)c1)C(=O)Nc1ccc(S(N)(=O)=O)cc1,8,0,1,3,·,·,
O=C(O)CN1CC2([N+](=O)[O-])C=CCC([N+](=O)[O-])(C1)C2 (stereo not drawn),55*,0,2,1,5,28,
CC(C)CN1C(=O)C(=O)/C(=C(/O)c2ccccc2)C1c1ccccc1[N+](=O)[O-] (stereo not drawn),2,0,0,5,·,·,
CCCCCCC(C)OC(=O)Nc1ccccc1 (stereo not drawn),-8,0,-1,1,·,·,
COc1ccc(C)cc1NS(=O)(=O)c1ccc(C)cc1,-13,0,-1,7,·,·,
N#Cc1ccc(NC(=O)CN2C(=O)C3CCCN3C(=O)c3ccccc32)cc1 (stereo not drawn),72*,0,0,-8,-23,0,
COc1ccc(Cl)cc1Nc1nc2ccccc2n2cnnc12,7,0,-2,-2,·,·,
Cc1[nH]n(-c2ccc([N+](=O)[O-])cc2)c(=O)c1C=NCc1ccncc1,18,0,-8,8,·,·,
COc1ccc(OCCn2cc(/C=C(\C#N)C(=O)NC3CC3)c3ccccc32)cc1,-7,0,0,15,·,·,
CCc1nc(C)ccc1OCc1nc2ccncc2[nH]1,58*,0,0,6,20,25,
O=C(NNC(=O)c1cc(-c2ccco2)nc2ccccc12)NC1CCCCC1,87*,-1,5,3,91*,2,AS interf DR=>6.5
CCOC(=O)C1=C(C)N=c2s/c(=C\c3cccc(OCc4ccc(F)cc4)c3)c(=O)n2C1c1ccccc1OC(C)C (stereo not drawn),-10,0,-1,-6,·,·,
O=C(CCCc1ccccc1)Nc1ccnn1C1CCN(C2CCSCC2)CC1,1,0,-2,13,·,·,
O=C(ONC1=NCCCCC1)c1ccc([N+](=O)[O-])o1,-2,0,-2,27,·,·,
SMILES,MITF inh,FBW7 act,GPR151 activ,TEAD-YAP block,MITF confirm,AlphaScreen intf2,others
NS(=O)(=O)c1ccc(N=Cc2cc3c(cc2[N+](=O)[O-])OCO3)cc1,64*,0,1,-2,56*,9,AS interf DR=>6.5
Cc1ccc2sc(NC(=O)/C=C/C(=O)O)nc2c1,11,0,-3,14,·,·,
COc1ccc(-c2nnc3ccc(SC(C)C)nn23)cc1,-4,0,0,-35,·,·,
O=C(Nc1nc2c(s1)CCC2C(=O)NCCCc1ccccc1)c1ccc(F)cc1 (stereo not drawn),80*,0,0,-10,4,19,
CCOC(=O)c1ccc(NC(=O)CN(Cc2ccccc2)S(=O)(=O)c2ccc(C)cc2)cc1,-11,0,1,5,·,·,
CCc1ccc(CN2CCN(Cc3cc(OC)c(OC)cc3OC)CC2)cc1,63*,0,-1,5,-4,5,
N#CC1=C(N)Oc2c(ccc3ccccc23)C1c1cccc(F)c1 (stereo not drawn),0,1,0,5,·,·,
Cc1cc(C)cc(NCc2ccc3c(c2)OCO3)c1,67*,0,0,3,16,11,
Cc1cc(C)n(Cc2cccc(F)c2)c(=O)c1C#N,0,0,0,3,·,·,
COC(=O)c1ccc(CN2CCN(CC(=O)c3ccco3)CC2)cc1,70*,0,-2,1,5,19,
O=C(CNCC1CCCCC1)Nc1ccccc1N1CCOCC1,66*,0,0,-8,8,17,
c1cncc(-c2cc(NCCCn3ccnc3)nc(-c3cccnc3)n2)c1,65*,-1,2,8,29*,39*,
O=C(CNC1CCCC1)Nc1ccc(CN2CCCCC2)cc1,65*,0,1,-6,3,16,
COc1ccc(/C=C2\N=C(c3ccc4c(c3)OCO4)OC2=O)cc1Cl,69*,0,-1,0,74*,10,AS interf DR=>5.4
CCN1C(=O)C(CC(=O)Nc2cccc(C)c2)SC1=Nc1ccc(OC)cc1OC (stereo not drawn),55*,0,1,30,2,1,
O=C(N/N=C/C=C/c1ccco1)c1ccncc1,67*,-1,0,5,76*,-3,AS interf DR=>6.5
Cc1cc(C2=NNC(=NCc3ccccc3)SC2)c(C)n1C,7,1,-1,1,·,·,
CCCCOCC(O)Cn1c(Cc2ccccc2)nc2ccccc21 (stereo not drawn),58*,0,1,-6,6,16,
CC(=O)NC(=S)NNC(=O)c1ccccc1O,76*,-2,0,30,39*,100*,
COc1cccc(C(=O)N2CCN(Cc3ccc(OC)c(Br)c3)CC2)c1,52*,0,0,-7,11,14,
CCN(CC)C1CC(=O)N(c2ccc([N+](=O)[O-])cc2)C1=O (stereo not drawn),15,0,-1,-2,·,·,
CCOC(=O)C(C)(N)Cc1ccc(O)c(O)c1 (stereo not drawn),15,0,3,3,·,·,
COc1cc(NC(=O)NC(C)C)c2ncccc2c1,8,0,-2,21,·,·,
O=C(CNCCN1CCOCC1)Nc1ccccc1N1CCOCC1,64*,0,0,3,-12,-9,
Cc1cc(C)cc(NC(=O)CN2CCc3ccccc3C2)c1,69*,0,0,3,0,5,
Cc1[nH][nH]c(=O)c1C(c1ccc([N+](=O)[O-])o1)c1c(C)[nH][nH]c1=O,59*,-1,0,4,28*,-1,AS interf DR=>6.5
C/C(=C\c1ccco1)CN1CCC2(CC1)CC2C(=O)NCCn1ccnc1 (stereo not drawn),3,0,0,6,·,·,
O=C(NNC(=S)Nc1ccccc1)C(=O)NNC(=S)Nc1ccccc1,79*,-1,0,-4,58*,-22,
